Reference: PubChem BioAssay (NCI)
This is part of a sample that, as a whole, favours compounds with a hit. Of some 83,000 tested, about 20% had one in any assay.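 In brief: 96-well plates, 48 h treatment, single concentration, percent growth endpoint.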 Values without a mark were called inactive. Activity calls are given as the source filed them. The calls were made as follows: active = growth percent below 10; inactive = the rest.

These compounds were tested on SN12C renal (assay: NCI-60 one-dose screen, 48 h (100 = growth as untreated, 0 = no growth, -100 = all killed)). Conditions: 10 µM unless noted.
For `COc1cc(/C=C2\CN(S(=O)(=O)c3ccccc3)C/C(=C\c3cc(CN4CCCCC4)c(O)c(OC)c3)C2=O)cc(CN2CCCCC2)c1O`, the growth was -42.4% (active).
For `O=C(N/N=C/c1cc(Cl)ccc1O)c1ccccc1Nc1ccnc(C(F)(F)F)c1`, the growth was 20.7%.
`COc1cc(OC)c(C(=O)C(CN(C)C)CN(C)C)cc1OC` gave a growth of 107%.
Work on `CCOc1cccc(/C=N/NC(=O)c2cccc(Nc3ccnc(C(F)(F)F)c3)c2)c1O` yielded a growth of 33.2%.
`O=C1/C(=C/c2ccc(O)c(O)c2)COc2ccc(-c3ccccc3)cc21` was tested, and the growth was 13.9%.
Work on `CCN1C(=O)N(CC)C2C1NC(=S)N2/N=C/c1ccc(OC)cc1` (stereo not drawn) yielded a growth of 62.6%.
Work on `Cc1ccc2c(=O)cc(C(=O)Nc3sc4c(c3C(=O)NCc3cccnc3)CCCC4)oc2c1C` yielded a growth of 95.3%.
For `CCOC(=O)CC1CSC(Nc2ccccc2)=N1` (stereo not drawn), the growth was 103%.
With `Nn1c(=O)c(=O)[nH]c2c(cnn2-c2ccccc2)c1=O` the growth was 105%.
Compound `Nc1[nH]n2cc(-c3ccc(F)cc3)nc2c1N=Nc1ccc(S(N)(=O)=O)cc1` has a growth of 68.9%.
Work on `Cn1cc(-c2csc(-c3c[nH]c4ccc(F)cc34)n2)c2ccnc(Cl)c21` yielded a growth of 73.6%.
`Cc1nc2c(c(=O)[nH]1)C(c1ccccc1)c1ccc3ccccc3c1O2` (stereo not drawn) gave a growth of 44.6%.
`C=C(C)[C@@H]1CC[C@]2(C(N)=O)CC[C@]3(C)[C@H](CC[C@@H]4[C@@]5(C)CC[C@H](OCCC#N)C(C)(C)[C@@H]5CC[C@]43C)[C@@H]12` gave a growth of 78.5%.
For `N#Cc1c(Nc2ccc(N3CCOCC3)cc2)nc(SCC(=O)c2ccc(Br)cc2)nc1-c1ccccc1`, the growth was 104%.
In the case of `O=C(NNC(=O)c1ccc(NC(=O)c2ccccn2)cc1)Nc1ccc2ccccc2c1`, the growth is reported as 101%.
`CC(=O)OC[C@]12CC[C@@H]([C@@H](C)c3nnc(-c4ccncc4)o3)[C@@H]1[C@H]1CC[C@@H]3[C@@]4(C)CC[C@H](OC(C)=O)C(C)(C)[C@@H]4CC[C@@]3(C)[C@]1(C)CC2` gave a growth of 87.1%.
`CCN(CC)Cc1cc(Nc2ccnc3cc(Cl)ccc23)ccc1O` was tested, and the growth was 81.9%.
`COc1ccc(/C=C/C(c2cc(OC)c(OC)c(OC)c2)n2cncn2)cc1` (stereo not drawn) gave a growth of 62%.
Compound `Cc1ccc(C)c2c(C)c(C(=O)Nc3cccc(-n4cccn4)c3)oc12` has a growth of 70% [50 µM].
For `COc1ccc(/C=C/C(c2cc(OC)c(OC)c(OC)c2)n2ccnc2)cc1O` (stereo not drawn), the growth was 57.2%.
Compound `O=S(=O)(NCCCNc1nccc(-c2c(-c3cccc(F)c3)nc3occn23)n1)c1ccc(F)cc1` has a growth of 51.2%.
For `Cn1cc(-c2ccc(-c3cn(C)c4ccc(Cl)cc34)[nH]2)c2cc(Cl)ccc21`, the growth was 7.64% (active).
Compound `S=C(c1ccc2c(c1)OCO2)N1CCN(c2cccc(Cl)c2)CC1` has a growth of 50.7%.
`O=C(O)c1ccc(-c2ccc(/C=N/Nc3nc(Nc4ccccc4)nc(N4CCCCC4)n3)o2)cc1` was tested, and the growth was 66.8%.
In the case of `COc1cccc(Nc2ncnc3cc(NC(=O)CCl)ccc23)c1`, the growth is reported as -74.7% (active).
In the case of `COc1ccc(-c2n[nH]c(=O)c3nc(NC(=S)Nc4ccc(Oc5ccccc5)cc4)sc23)cc1`, the growth is reported as 100%.
`COc1ccc(C(=O)N2c3ccccc3Sc3ccccc32)c(C(F)(F)F)c1` showed a growth of 40.1%.
Work on `C#CCNC(=O)[C@]1(C)CCC[C@@]2(C)[C@H]1CC=C1C=C(C(C)C)CC[C@@H]12` yielded a growth of 96.7%.
For `O=C(CCCCCNC(=O)c1cc(=O)c(O)co1)Nc1ccccc1`, the growth was 110%.
`CNC1=CC(=O)c2c(C(=O)OC)c(C)[n+]([O-])c(C)c2C1=O` was tested, and the growth was 40%.
Work on `O=C1/C(=C\c2ccccn2)c2ccccc2N1c1c(Cl)cccc1Cl` yielded a growth of 18.1%.
`COc1cc(OC)cc(-c2ccc(-c3ccc(C(=N)N)o3)o2)c1` was tested, and the growth was 53%.
Work on `C#CCOc1cccc(-c2ncnc3cc(NC(=O)C=C)ccc23)c1` yielded a growth of 15%.
`COc1ccc(-c2nn(-c3ccccc3)cc2/C=C/C(=O)NNC(=O)Nc2ccc(C)cc2)cc1` showed a growth of 97%.
`C/C(Cc1ccc(Cl)cc1)=C(\c1ccc(OCCCN(C)C)cc1)c1ccc(OC(=O)Cc2ccccc2)cc1` gave a growth of 105%.
With `CCOC(=O)C(=CNc1cnc(Nc2ccc(N3CCOCC3)cc2)nc1Oc1ccc(OC)cc1)C(=O)OCC` the growth was 26.6%.
For `CC[N+]1(CC)CC[N+]2(CCCC(C)CC2)CC1` (stereo not drawn), the growth was 96.4%.
In the case of `CCNc1nc(O)c(/C=C2\C=Nc3ncccc32)s1`, the growth is reported as 12.6%.
`COc1cc(/C=N/Nc2ccc(Br)cc2)cc(OC)c1OC` was tested, and the growth was 69.7%.

What follows are compounds tested on UO-31 renal in the same assay as above. Conditions: 10 µM unless noted.
With `COc1cc(/C=C2\CN(S(=O)(=O)c3ccccc3)C/C(=C\c3cc(CN4CCCCC4)c(O)c(OC)c3)C2=O)cc(CN2CCCCC2)c1O` the growth was -96.6% (active).
`O=C(N/N=C/c1cc(Cl)ccc1O)c1ccccc1Nc1ccnc(C(F)(F)F)c1` showed a growth of 21.1%.
In the case of `COc1cc(OC)c(C(=O)C(CN(C)C)CN(C)C)cc1OC`, the growth is reported as 10.4%.
`CCOc1cccc(/C=N/NC(=O)c2cccc(Nc3ccnc(C(F)(F)F)c3)c2)c1O` gave a growth of 17.3%.
For `O=C1/C(=C/c2ccc(O)c(O)c2)COc2ccc(-c3ccccc3)cc21`, the growth was -64.6% (active).
`CCN1C(=O)N(CC)C2C1NC(=S)N2/N=C/c1ccc(OC)cc1` (stereo not drawn) showed a growth of 51.8%.
In the case of `Cc1ccc2c(=O)cc(C(=O)Nc3sc4c(c3C(=O)NCc3cccnc3)CCCC4)oc2c1C`, the growth is reported as 78.5%.
For `CCOC(=O)CC1CSC(Nc2ccccc2)=N1` (stereo not drawn), the growth was 91.8%.
In the case of `Nn1c(=O)c(=O)[nH]c2c(cnn2-c2ccccc2)c1=O`, the growth is reported as 82.2%.
`Nc1[nH]n2cc(-c3ccc(F)cc3)nc2c1N=Nc1ccc(S(N)(=O)=O)cc1` gave a growth of 58.3%.
In the case of `Cn1cc(-c2csc(-c3c[nH]c4ccc(F)cc34)n2)c2ccnc(Cl)c21`, the growth is reported as 53%.
With `Cc1nc2c(c(=O)[nH]1)C(c1ccccc1)c1ccc3ccccc3c1O2` (stereo not drawn) the growth was 38.6%.
`C=C(C)[C@@H]1CC[C@]2(C(N)=O)CC[C@]3(C)[C@H](CC[C@@H]4[C@@]5(C)CC[C@H](OCCC#N)C(C)(C)[C@@H]5CC[C@]43C)[C@@H]12` showed a growth of 75.8%.
`N#Cc1c(Nc2ccc(N3CCOCC3)cc2)nc(SCC(=O)c2ccc(Br)cc2)nc1-c1ccccc1` gave a growth of 87.3%.
In the case of `O=C(NNC(=O)c1ccc(NC(=O)c2ccccn2)cc1)Nc1ccc2ccccc2c1`, the growth is reported as 82.5%.
Compound `CC(=O)OC[C@]12CC[C@@H]([C@@H](C)c3nnc(-c4ccncc4)o3)[C@@H]1[C@H]1CC[C@@H]3[C@@]4(C)CC[C@H](OC(C)=O)C(C)(C)[C@@H]4CC[C@@]3(C)[C@]1(C)CC2` has a growth of 69%.
`CCN(CC)Cc1cc(Nc2ccnc3cc(Cl)ccc23)ccc1O` gave a growth of 87.1%.
`COc1ccc(/C=C/C(c2cc(OC)c(OC)c(OC)c2)n2cncn2)cc1` (stereo not drawn) showed a growth of 64.4%.
Compound `Cc1ccc(C)c2c(C)c(C(=O)Nc3cccc(-n4cccn4)c3)oc12` has a growth of 40.7% [50 µM].
`COc1ccc(/C=C/C(c2cc(OC)c(OC)c(OC)c2)n2ccnc2)cc1O` (stereo not drawn) showed a growth of 59.9%.
With `O=S(=O)(NCCCNc1nccc(-c2c(-c3cccc(F)c3)nc3occn23)n1)c1ccc(F)cc1` the growth was 31.4%.
In the case of `Cn1cc(-c2ccc(-c3cn(C)c4ccc(Cl)cc34)[nH]2)c2cc(Cl)ccc21`, the growth is reported as -93.1% (active).
`S=C(c1ccc2c(c1)OCO2)N1CCN(c2cccc(Cl)c2)CC1` gave a growth of 57.4%.
`O=C(O)c1ccc(-c2ccc(/C=N/Nc3nc(Nc4ccccc4)nc(N4CCCCC4)n3)o2)cc1` showed a growth of 44.4%.
`COc1cccc(Nc2ncnc3cc(NC(=O)CCl)ccc23)c1` was tested, and the growth was -93.9% (active).
With `COc1ccc(-c2n[nH]c(=O)c3nc(NC(=S)Nc4ccc(Oc5ccccc5)cc4)sc23)cc1` the growth was 77.1%.
Compound `COc1ccc(C(=O)N2c3ccccc3Sc3ccccc32)c(C(F)(F)F)c1` has a growth of 39.8%.
For `C#CCNC(=O)[C@]1(C)CCC[C@@]2(C)[C@H]1CC=C1C=C(C(C)C)CC[C@@H]12`, the growth was 88.8%.
In the case of `O=C(CCCCCNC(=O)c1cc(=O)c(O)co1)Nc1ccccc1`, the growth is reported as 83.9%.
`CNC1=CC(=O)c2c(C(=O)OC)c(C)[n+]([O-])c(C)c2C1=O` showed a growth of 90.7%.
In the case of `O=C1/C(=C\c2ccccn2)c2ccccc2N1c1c(Cl)cccc1Cl`, the growth is reported as 16.8%.
Compound `COc1cc(OC)cc(-c2ccc(-c3ccc(C(=N)N)o3)o2)c1` has a growth of 67.3%.
`C#CCOc1cccc(-c2ncnc3cc(NC(=O)C=C)ccc23)c1` was tested, and the growth was 15%.
`COc1ccc(-c2nn(-c3ccccc3)cc2/C=C/C(=O)NNC(=O)Nc2ccc(C)cc2)cc1` was tested, and the growth was 84.2%.
For `C/C(Cc1ccc(Cl)cc1)=C(\c1ccc(OCCCN(C)C)cc1)c1ccc(OC(=O)Cc2ccccc2)cc1`, the growth was 96%.
`CCOC(=O)C(=CNc1cnc(Nc2ccc(N3CCOCC3)cc2)nc1Oc1ccc(OC)cc1)C(=O)OCC` showed a growth of 11.3%.
`CC[N+]1(CC)CC[N+]2(CCCC(C)CC2)CC1` (stereo not drawn) showed a growth of 94.7%.
`CCNc1nc(O)c(/C=C2\C=Nc3ncccc32)s1` was tested, and the growth was 7.47% (active).
Work on `COc1cc(/C=N/Nc2ccc(Br)cc2)cc(OC)c1OC` yielded a growth of 35%.
